Experimental data taken from PubChem BioAssay AID2672 (National Center for Advancing Translational Sciences (NCATS), 2010).
Inconclusive results are not listed. A number with no mark means an inactive call. Active and inactive are the calls of the source. The call rests on the fitted dose curve; in most records, active means well fitted curve in the direction sought with a large enough effect; inconclusive means small, poorly fitted or top-dose-only effect, or another doubt; inactive means no such curve, though single readings can be large or run the other way.

Assay: qHTS Assay Multiplex Screening to Identify Dual Action Probes in a Cell Model of Huntington: Cytoprotection in HTT Q25 expressing cells (ATP)
Conditions: PC12 HTT-Q25 inducible, ATP luminescence, 40 h; series mostly up to 46.1 µM; activity change, positive = cytoprotection: at the top concentration
Description: NIH Chemical Genomics Center [NCGC] NIH Molecular Libraries Probe Production centers Network [MLPCN] MLPCN Grant: MH084839-01A1 Assay Submitter (PI): Wei Zheng NCGC Assay Overview: Huntington's disease is a neurodegenerative disorder caused by a trinucleotide repeat expansion in Exon 1 of the Huntingtin gene. The CAG trinucleotide encodes glutamine and polyglutamine expansions cause cell death in selective areas of the brain. Huntington polyglutamine repeats have the tendency to form aggregates which are observable in later stages of the disease. The exact nature of the aggregates, whether toxic, protective, or insignificant, is unclear. A stable PC12 cell line containing a gene fusion of Exon 1 of the Huntingtin gene linked to GFP under the control of the inducible ecdysone promoter were used as the cell-based model of Huntington Disease for high throughput screening. Exon 1 of the Huntingtin gene contained an expansion of 103 polyglutamines (Q103) which, when expressed, caused cell death and distinct, bright GFP aggregates. The amount of cell death and the size and intensity of GFP aggregates increased over time and induction level. The cell death were quantified with a measurement of ATP content in the cells. A maximal 40-50% of cell death was observed when the Huntington gene was induced in this cell line. We optimized this assay in a homogeneous 1536 well format. A quantitative high throughput screen (qHTS) was conducted on the PC12 cells which were induced to express the toxic fusion construct. Small molecules which prevented cell death were identified by using a luminescent ATP quantification method (Perkin Elmer's ATPlite). To characterize compound effects on a different form of the HTT protein, PC12 cells stably containing a construct with an ecdysone inducible promoter expressing GFP fused to the exon 1 of HTTQ25 (Huntington protein which containing a 25 ployglutamine expansion) were used. Less cytoxicity occurs upon induction of HTTQ25.
PC12 cells stably containing a construct with an ecdysone inducible promoter expressing GFP fused to the exon 1 of HTTQ25 (Huntington protein which containing a 25 ployglutamine expansion) were used. NCGC Assay Protocol Summary: Sequence, Parameter, Description 1, Reagent, 5 uL 1500 cells/well 1536 TC treated White clear bottom plate 2, Compound, 23 nL Tebufenozide inducer (100 nM final) to all columns 3, Compound, 23 nL 40 uM to 0.5 nM Libraries 4, Time, 40 hours at 37C 5, Reagent, 5 ul ATPLite cell death assay reagent 6, Detector, 4 sec integration with a Viewlux Luminescent Media consisted of phenol red free DMEM + 5% equine serum (Hyclone # SH30072.03 ), 5% supplemented Bovine Calf Serum (Hyclone # SH30074.03 ), 1x pen/strep, no G418
In the case of Cn1nnnc1Sc1ncnc2scc(-c3ccc(C(F)(F)F)cc3)c12, the “activity change, positive = cytoprotection” value (“activity change” below) is reported as -214%.
For Cn1nnnc1Sc1ncnc2scc(-c3cccc(C(F)(F)F)c3)c12, the “activity change” value was -214%.
For Cn1nnnc1Sc1ncnc2scc(-c3ccccc3Br)c12, the “activity change” value was 71.2%.
For Cn1nnnc1Sc1ncnc2scc(-c3ccccc3[N+](=O)[O-])c12, the “activity change” value was 81%.
In the case of Cn1nnnc1Sc1ncnc2scc(-c3ccc(Br)cc3)c12, the “activity change” value is reported as -147%.
With CC(=O)c1ccccc1-c1csc2ncnc(Sc3nnnn3C)c12 the “activity change” value was -28.5%.
In the case of Cn1nnnc1Sc1ncnc2scc(-c3ccc(C(=O)OC(C)(C)C)cc3)c12, the “activity change” value is reported as -159%.
For Cn1nnnc1Sc1ncnc2scc(-c3ccc(N)cc3)c12, the “activity change” value was -25.4%.
With Cn1nnnc1Sc1ncnc2scc(-c3cccs3)c12 the “activity change” value was -188%.
With Cn1nnnc1Sc1ncnc2scc(-c3ccccc3C(F)(F)F)c12 the “activity change” value was -39.8%.
With Cn1nnnc1Sc1ncnc2scc(-c3ccsc3)c12 the Potency was 10 µM (active).
In the case of Cn1nnnc1Sc1ncnc2scc(-c3cccc(Cl)c3)c12, the “activity change” value is reported as -144%.
In the case of COc1ccccc1-c1csc2ncnc(Sc3nnnn3C)c12, the “activity change” value is reported as -24.7%.
For CC(=O)c1ccc(-c2csc3ncnc(Sc4nnnn4C)c23)cc1, the “activity change” value was -68%.
In the case of Cc1ccccc1-c1csc2ncnc(Sc3nnnn3C)c12, the “activity change” value is reported as -42.3%.
In the case of Cn1nnnc1Sc1ncnc2scc(-c3cccc(F)c3)c12, the “activity change” value is reported as -189%.
With Cn1nnnc1Sc1ncnc2scc(-c3cccc(C#N)c3)c12 the “activity change” value was 7.62%.
For Cn1nnnc1Sc1ncnc2scc(-c3ccccc3)c12, the “activity change” value was -9.76%.
In the case of Cn1nnnc1Sc1ncnc2scc(-c3cccc4c3sc3ccccc34)c12, the “activity change” value is reported as 1.34%.
In the case of Cc1cccc(-c2csc3ncnc(Sc4nnnn4C)c23)c1, the “activity change” value is reported as 44.8%.
For COc1cccc(-c2csc3ncnc(Sc4nnnn4C)c23)c1, the Potency was 31.6 µM (active).
For COc1ccc(-c2csc3ncnc(Sc4nnnn4C)c23)cc1, the “activity change” value was 54%.
For Cn1nnnc1Sc1ncnc2scc(-c3ccc(S(C)(=O)=O)cc3)c12, the “activity change” value was -108%.
In the case of Cn1nnnc1Sc1ncnc2scc(-c3ccc(F)cc3)c12, the “activity change” value is reported as -11.8%.
In the case of Cn1nnnc1Sc1ncnc2scc(-c3ccc([N+](=O)[O-])cc3)c12, the “activity change” value is reported as -201%.
In the case of Cn1nnnc1Sc1ncnc2scc(-c3cccc(Br)c3)c12, the “activity change” value is reported as -154%.
With Cn1nnnc1Sc1ncnc2scc(-c3ccc(Cl)cc3)c12 the “activity change” value was 296%.
In the case of Cn1nnnc1Sc1ncnc2scc(-c3ccc(-c4ccccc4)cc3)c12, the “activity change” value is reported as -14.4%.
In the case of Cn1nnnc1Sc1ncnc2scc(-c3cccc(N)c3)c12, the “activity change” value is reported as -35.7%.
In the case of Cn1nnnc1Sc1ncnc2scc(-c3cc4ccccc4o3)c12, the “activity change” value is reported as -199%.
